Bioassay records as filed in PubChem BioAssay.
ABCB6 inh 2 = ABCB6 transporter inhibitors, primary screen, K562-ABCB6 cells, flow cytometry, MLPCN library; AID 602162, 2011; 360,000 tested, 0.19% active; K562-ABCB6 porphyrin accumulation, 1 h; stronger effect = lower value; fluorescence ratio to DMSO, % at 10 µM; ATP-binding cassette sub-family B member 6 (Homo sapiens), Q9NP58;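 active = fluorescence ratio to DMSO below 75%, the collection mean minus 3 SD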;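 note: signal is porphyrin accumulated inside mitochondria; 100% equals median channel fluorescence of DMSO control wells; lower ratio means ABCB6 inhibition with less porphyrin fluorescence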
Target sequence (Q9NP58 whole entry, looked up): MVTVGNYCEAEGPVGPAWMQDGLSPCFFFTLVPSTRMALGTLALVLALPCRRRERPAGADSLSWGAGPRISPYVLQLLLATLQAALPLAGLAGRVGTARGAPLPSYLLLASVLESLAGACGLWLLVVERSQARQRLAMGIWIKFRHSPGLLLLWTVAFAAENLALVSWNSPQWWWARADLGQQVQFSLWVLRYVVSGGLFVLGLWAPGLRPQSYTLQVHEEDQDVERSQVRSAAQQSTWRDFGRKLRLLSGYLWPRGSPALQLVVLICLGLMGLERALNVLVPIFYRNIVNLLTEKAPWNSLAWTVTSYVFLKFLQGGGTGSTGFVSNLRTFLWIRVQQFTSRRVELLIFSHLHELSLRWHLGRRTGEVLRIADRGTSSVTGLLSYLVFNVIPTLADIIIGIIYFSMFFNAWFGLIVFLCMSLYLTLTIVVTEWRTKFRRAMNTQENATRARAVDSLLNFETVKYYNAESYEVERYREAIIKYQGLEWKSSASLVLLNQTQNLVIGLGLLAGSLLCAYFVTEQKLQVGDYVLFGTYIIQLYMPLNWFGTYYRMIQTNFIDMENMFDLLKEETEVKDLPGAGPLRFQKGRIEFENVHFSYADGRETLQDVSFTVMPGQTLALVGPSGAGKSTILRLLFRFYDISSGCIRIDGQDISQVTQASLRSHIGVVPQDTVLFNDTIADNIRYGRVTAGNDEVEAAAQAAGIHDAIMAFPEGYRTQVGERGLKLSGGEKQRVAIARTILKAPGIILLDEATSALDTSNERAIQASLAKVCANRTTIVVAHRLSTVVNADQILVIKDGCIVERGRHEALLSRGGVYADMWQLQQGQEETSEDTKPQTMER
SKN-1 inh = suppressors of acrylamide-induced Pgst-4::GFP reporter in worms, primary screen, SKN-1 inhibitor project, whole organism, uHTS, GFP/RFP fluorescence ratio, strain VP596; C. elegans VP596 Pgst-4::GFP/RFP ratio, 24 h; inhibition, % at 21.8 µM; 360,000 tested, 0.49% active;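 active = interference check ratio from 0.5 to 1.5 plus GFP to RFP signal ratio inhibition reaching or exceeding a fixed threshold, cut at about 30% in these data, passing the limit was not always enough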
Platelet DG rel = inhibitors of platelet dense granule secretion, primary screen, cell-based, MLPCN, human platelets | human platelet-rich plasma, SFLLRN dense granule ATP release, luminescence | inhibition, %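 (compounds screened at 7.5 µM in platelet-rich plasma)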 | 300,000 tested, 0.22% active;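 active = mean replicate score, as percent of positive control, at or above 50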
VLA-4 inh = inhibition in human VLA-4 binding assay, primary screen, VLA-4 allosteric modulator project, MLPCN library, flow cytometry, VLA-4 expressing cells; 330,000 tested, 0.2% active; inhibition, % (about 7 µM as worked out from the volumes in the protocol); ligand binding flow cytometry; Integrin alpha-4 (Homo sapiens), P13612; AID 2557, 2010; in the data active = inhibition above about 50%
CR mimetic SO = reduction of superoxide in aged yeast, primary screen, HTS; S. cerevisiae aged cells, superoxide DHE fluorescence; stronger effect = lower value; superoxide response (% of plate mean), % at 10 µM; 330,000 tested, 0.18% active; AID 2690, 2010;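 active = superoxide response under a set limit, about three screen SD below normal, cut at about 65% in these data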;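 note: yeast aged for seven days with compound at 30 °C before DHE staining; 100% = average MFI of all compound-treated wells on the plate with controls excluded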
Active calls of the source: *; x = no result shown. This is a sample that favours compounds with a hit; in the whole collection about 1.2% have one here.

SMILES	ABCB6 inh 2	SKN-1 inh	Platelet DG rel	VLA-4 inh	CR mimetic SO
O=[N+]([O-])c1cc2c(cc1Br)-c1ccccc1C2	96	52*	x	x	x
CCCCOC(=O)Nc1ccc(N2CCCCC2)cc1	105	46*	0	2	98
Cc1ccccc1-c1cnc(C(O)c2ccc(F)c(F)c2)[nH]1 (stereo unspecified)	100	-2	x	x	x
COc1ccc(NC(=O)c2cc(C3CCCCN3S(=O)(=O)c3ccccc3)on2)c(C)c1 (stereo unspecified)	98	4	x	x	x
COC(=O)[C@]12CCCCC=C1N(CCc1ccc(OC)c(OC)c1)C(=O)[C@H](CC(=O)N1CCC(c3ccccc3)CC1)C2	x	-3	x	x	x
COc1cccc(-c2nc(-c3ccc(C(=O)O)cc3)no2)c1	98	3	50*	2	99
COc1cc(/C=N/NC(=O)C2=NNC(=O)C2C)ccc1O (stereo unspecified)	103	5	-2	2	91
O=C(Nc1cc2nn(-c3ccccc3)nc2cc1Cl)c1ccco1	93	45*	16	0	101
CCNC(=S)NNC(=O)c1cc(-c2ccc(OCC)cc2)nc2ccccc12	102	-28	103*	13	76
O=C(c1csc2c1CCCC2)n1cccn1	94	-5	-7	5	60*
CCCCN1C(C)=CC(=C2C(=O)c3ccccc3C2=O)C=C1C	97	38*	11	4	81
CCN(C(=O)CN1C(=O)NC2(CCCC2)C1=O)c1nc2c(C)cccc2s1	89	14	x	x	x
CCOc1cc(C2C(C(=O)O)c3cc(OCC)c(OCC)cc3C(=O)N2C)ccc1O (stereo unspecified)	89	-8	0	-12	114
Cc1cnc(NC(=O)c2ccc3c(c2)OCCO3)s1	103	6	x	20	118
FC(F)(F)c1cc(-c2ccccc2)nc(NCC2CCCO2)n1 (stereo unspecified)	101	17	-3	-9	103
COc1cc(CN2C[C@@H](CO)O[C@@H](n3cnc4c(NCC(C)C)ncnc43)C2)cc(OC)c1OC	99	12	x	x	x
COC(=O)c1cccc(CC2(C)C(=O)Nc3ccc(OC(F)(F)F)cc32)c1 (stereo unspecified)	94	37*	x	x	x
CC(=O)NC(c1ccccc1)c1nc(-c2cccc(C(F)(F)F)c2)cs1 (stereo unspecified)	93	6	x	x	x
O=C(O)COc1ccc(-c2nccc(-c3ccccn3)n2)cc1	91	-4	-3	11	110
COc1ccc(CNC(C)C(=O)Nc2ccc3ccccc3c2)cc1OC (stereo unspecified)	97	51*	8	3	101
CCCCn1nnnc1C1(C)CCC(=O)N1CCCN1CCOCC1 (stereo unspecified)	100	-4	x	x	x
Oc1ccc(Cl)cc1N=Nc1ccccc1	98	7	2	10	103
CCc1nc2oc3ccccc3c(=O)c2c(=O)n1-c1ccccc1	86	30*	3	-3	95
Cc1cc(C)cc(Cn2cc(CN3CC(N4CCN(CCO)CC4)CS3(=O)=O)nn2)c1 (stereo unspecified)	98	6	x	x	x
Cc1ccc(N=C/C(C(=O)C(F)(F)F)=C(\O)c2ccco2)cc1Cl	91	57*	-3	16	104
SMILES	ABCB6 inh 2	SKN-1 inh	Platelet DG rel	VLA-4 inh	CR mimetic SO
COc1cccc(CNC(=O)c2cc(S(=O)(=O)N3CCOCC3)cn2C)c1	97	-16	51*	7	98
CC(C)CC(N)c1csc(NC(=O)c2cc(C(C)(C)C)nn2Cc2ccccc2)n1 (stereo unspecified)	103	6	x	x	x
C[C@]12CC[C@@H]3c4ccc(OS(=O)(=O)O)cc4CC[C@H]3[C@@H]1CCC2=O	99	21	-1	8	101
Fc1ccc(-c2nnc(Cc3ccc(Cl)cc3)o2)cc1	97	44*	-1	2	108
COc1ccc(-n2nnnc2SCC(=O)NNC(=O)c2ccc([N+](=O)[O-])cc2)cc1	69*	-8	13	33	109
Cc1cccc(C)c1-n1nnnc1C1c2ccccc2C(=O)N1CCCN1CCOCC1 (stereo unspecified)	96	3	x	x	x
COc1cccc(-c2nc3ccc(O)cc3c(=O)o2)c1	95	13	52*	3	96
FCCCOc1ccc(-c2nccc(-c3ccccn3)n2)cc1	96	66*	2	2	106
S=c1[nH]nc(-c2ccco2)n1/N=C/c1c(Cl)cccc1Cl	100	47*	2	-1	102
C=CCn1c(SCC(=O)Nc2ccccc2C)nc2sc(C)c(C)c2c1=O	73*	0	-1	6	96
COc1ccc(N(C(=O)CCl)C(C(=O)NCCc2ccccc2)c2cccs2)cc1Cl (stereo unspecified)	25*	4	-1	-3	77
Clc1ccc(Nc2ccc(-n3ccnc3)nn2)cc1Cl	x	37*	4	-6	141
O=C1c2ccccc2C(=O)c2c1ccc(C(=O)N1CCCCC1)c2NCCO	93	40*	3	-2	136
O=C(NC1CCCCC1)c1nc(-c2c(F)cccc2F)oc1-c1ccccc1	x	10	x	x	x
CCCCn1ccnc1C(=O)c1cc(S(=O)(=O)N2CCOCC2)ccc1C	97	-17	-10	-6	86
Cc1ccc(/C=C/C(=O)O)cc1S(=O)(=O)N1CCCCC1	96	3	65*	-11	97
O=C(/C=C/c1ccco1)Nc1ccc(CN2CCOCC2)cc1	100	14	x	19	92
Clc1ccc(-c2nnc(-c3ccco3)o2)cc1	96	74*	-2	-15	90
COc1ccc(N=CC2=C(O)c3ccccc3C2=O)cc1	89	15	59*	4	104
COc1cc(/C=N/NC(N)=O)ccc1OCC(=O)N1C(C)CCCC1C (stereo unspecified)	92	8	62*	20	102
N/C(=N\N=C\c1cccc(O)c1)c1nonc1N	103	2	70*	12	111
Cc1cc(NC(=O)OC(C)(C)C)c(-n2nnnc2C(C(=O)c2ccccc2)N2CCOCC2)cc1C (stereo unspecified)	x	13	x	x	x
CCCC(=O)N(CCN1CCOCC1)c1nc2c(OCC)cccc2s1	103	40*	-11	-14	111
Cc1cc(NC(=O)CSc2nnc(-c3ccncc3)n2-c2ccc(F)cc2)no1	91	42*	4	4	98
N#C/C(=C\C=C\c1ccccc1)c1nc(-c2ccc3c(c2)OCO3)cs1	106	47*	0	-44	104
OC(c1cc(Cl)cc(Cl)c1)c1ncc(-c2cccc(F)c2)[nH]1 (stereo unspecified)	91	19	x	x	x
CC1(Cc2cccc(C(F)(F)F)c2)C(=O)Nc2ccc(-c3ccc(F)c(Cl)c3)cc21 (stereo unspecified)	90	40*	x	x	x
